Drawing on PubChem BioAssay (NCI), this text covers growth for ten molecules.

Each structure is given as a SMILES string. Compounds without any hit were thinned out: in the full panel of roughly 83,000, 20% have a hit.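 The test compound was applied at a single concentration to cells in 96-well plates for 48 hours, and percent growth was recorded.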 Active and inactive are the calls of the source. Rule for the calls: active = growth percent below 10; inactive = the rest.

The assay concerns HL-60(TB) leukemia. Description: NCI-60 one-dose screen, 48 h (100 = growth as untreated, 0 = no growth, -100 = all killed). As to conditions: 10 µM unless noted.
Consider `Cc1ccc(N2CCN(C3=C(Cl)C(=O)c4ncccc4C3=O)CC2)cc1`, for which the growth was 3.39% (active). The figure for `Cn1ccnc1C(=O)/C=C/c1ccc(NC(=O)Nc2ccc(F)cc2)cc1` is 7.58% (active).

For `O=C1[C@H]2Cc3c([nH]c4ccccc34)[C@@H](c3ccc(Br)cc3)N2C(=O)CN1C1CCN(CC2CCCCC2)CC1`, the growth is -70.6% (active). Then `Nc1nc(N)c2c(n1)NC(c1ccc(C(F)(F)F)cc1)CC(c1ccc(Nc3nc(NCCO)nc(N4CCOCC4)n3)cc1)=N2` (stereo not given), with 21.4% (inactive); and `CC(C)N=C(N/C(N)=N/c1nc2ccccc2s1)NC(C)C`, with 41.7% (inactive); and `COC(=O)c1ccc(NC2=C/C(=N/S(=O)(=O)c3ccc(C(=O)O)cc3)c3ccccc3C2=O)cc1`, with -15.9% (active). On to `CN1CCN(Cc2ccc(NC(=O)c3cncc(C#Cc4cnc5ccc(N)nn45)c3)cc2C(F)(F)F)CC1`, for which the growth is 2.82% (active). The figure for `CCN(CC)S(=O)(=O)c1ccc(-c2nc(C(Cl)Cl)nc3cc(C)nn23)cc1` is -9.17% (active); for `Cc1sc2c(c1C)c(=O)nc1c(-c3nc(-c4ccc(F)cc4)no3)n[nH]n12` it is 103% (inactive); for `Cc1cc(C)n(C(=O)c2sc(=S)n(-c3ccccc3)c2N=Nc2c(N)n[nH]c2N)n1` it is 110% (inactive).
